Assay results reported in the supplement of paper PMC11417369.
The full ranking holds about 25,000 sequences; the median of “ln(normalized median fluorescence intensity)” is about 9.7, and the highest 2% start at about 11. The entries come from a sample that favours the highest values as a whole.

Tested on: PfAP2-HC AP2 domain (GST-tagged)
Experiment: gcPBM binding intensity (ln(normalized median fluorescence intensity)); higher = stronger DNA binding
How it was run: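 After 1 h on an Agilent 4 × 180k array of primer-extended double-stranded 36-bp intergenic genomic probes and negative controls, bound GST-tagged P. falciparum DNA-binding domains were detected with Alexa488 anti-GST antibody and scanned at 488 nm. The domains had been expressed in E. coli, and binding took place in 1× PBS with 1% milk, 0.2 mg/ml BSA, 0.5% salmon testes DNA and 0.03% Triton X-100. Binding intensity is the highest Masliner-normalised natural-log median intensity across replicate spots of either probe orientation.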

| Sequence | gcPBM binding intensity (ln) |
| --- | --- |
| CAAAAAAACAAACACACACACACACCGATATATATA [CACACA_site9218] | 10.5 |
| AATGATCATAAATACACACACACAAAAAAAAAAAAA [CACACA_site6072] | 10.3 |
| AATATTCATATGCAGGTGCATTAATTTTTATTAATT | 9.65 |
| AAATTCCACCAACACACACACATATAAATAAATAAA [CACACA_site1233] | 11 |
| TATATATAGAAACACACACACACACCCAAGCGTAGC [CACACA_site63] | 10.6 |
| AACATTCTATGTTGCACACAAAGAGAAAAATTTATT [CACACA_site3995] | 9.78 |
| TAATATATAACGTGCACACACACATTTACGTATGAA [CACACA_site1832] | 10 |
| TACTTAAAAAAAAAAAAAATAAATATTATGTATTAT [CACACA_negctrl_site138] | 9.36 |
| AAAAAAAACAGACACACACACATAAATATAAATAAA [CACACA_site6214] | 10.5 |
| TATAATATTAATGACTGTACTCATACGTATATTTAT [XGTACX_site5493] | 9.76 |
| CATATAAAAAGACACACACACACATATATATATATA [CACACA_site940] | 10.8 |
| TTAAATAAAAAAATAACACACATATAAATCTATATG [CACACA_site7482] | 9.75 |
| TTTTAATGAAAACACACACACACATATATATATATA [CACACA_site5295] | 11.1 |
| ATAAATATATTTCACGCACACACACCCCAAATAAAT [CACACA_site9272] | 10.4 |
| TTCAAAAATATATAATGTACACAAATATAAAAGAAT [XGTACX_site1944] | 9.81 |
| AACACAGATAAATTAACACACACACCCATATATATA [CACACA_site9310] | 11.2 |
| CATACATAGAAACACACACACACACCCACCCACAAA [CACACA_site494] | 10.6 |
| TGTTTCTAAGAATTTACACACAAAATATTTCTACAT [CACACA_site7846] | 9.9 |
| ATTTCATACAGACACACACACAAACAAACATATATA [CACACA_site979] | 11.2 |
| ATATAGAAAATGCATACACACTTTATAAATATATTT [CACACA_site6553] | 9.82 |
| AAGACACAAAAACACACACACATACATACATACATA [CACACA_site454] | 10.3 |
| TAACCATACATACATACACACACACCCACATATATA [CACACA_site8951] | 10.3 |
| TACACGCATAAACACACACACACACCCATATATATA [CACACA_site8114] | 11.3 |

| Sequence | gcPBM binding intensity (ln) |
| --- | --- |
| CGAAGGTTTGGCCATGCATGTTATAAGAATATATGT [TGCATGCA_site441] | 9.51 |
| ATATACAAAGGATTAACACACATATTATTATAGATA [CACACA_site6966] | 9.87 |
| CTATGAACACACACATGTACATATATTAACTCGCTA [XGTACX_site8805] | 9.98 |
| AAAAAAAAAAAAGAAACACACACATATATATATATA [CACACA_site8525] | 10.7 |
| GTATTTTTAAATGACACACACATATATATATATATA [CACACA_site1662] | 10.1 |
| AGTATACGCAAACACACACACACAAAAAAAAAAAAA [CACACA_site426] | 11.2 |
| ACAAAGTTTATAGAACGTACATACTTACACATATTT [XGTACX_site556] | 9.73 |
| AAATATTTATAGGTTTGTACTTATAAATAAAAAAAA [XGTACX_site7360] | 9.5 |
| GTTATAGAAGCATTCACACACACACCGACATACACA [CACACA_site4914] | 10.3 |
| TAAAAAAAAACAGAAACACACATTATTCATATATAT [CACACA_site2049] | 10.2 |
| TGTTAATTAAAACATCATTAATATTATTAAAAATAC [XGTACX_negctrl_site509] | 9.36 |
| ATATATCTATATAGAAATGTATATATATATATGTGT [TGCATGCA_negctrl_site349] | 9.77 |
| AATTCAAATATAAATACACACACATAGCTACAAAAT [CACACA_site9386] | 10.3 |
| CAATTTATAAAGAAAACACACATATACCTATATACA [CACACA_site6710] | 9.85 |
| TCCTTATTTATATAATGTACTTTTTTTTTTCATTTT [XGTACX_site4275] | 9.64 |
| AATATAAATAAAAACACACACACACCCATATATATA [CACACA_site2267] | 11.3 |
| TAATATATTTATAAGTGTACACATTATATAAATCCC [XGTACX_site8875] | 9.64 |
| TACAATTTATGACACACACACAATAATACCTATATA [CACACA_site6704] | 10.3 |
| ATCCATTATTTTTGTTGTACGGGTAACTTTAAAAAG [XGTACX_site2226] | 9.5 |
| AAAAAAAAATTAAAAACACACATATAAATAAATATA [CACACA_site6845] | 9.8 |
| TATTTATATAGACACACACACATATATTTATATTTT [CACACA_site7240] | 10.4 |
| CAAAAGGATATGCACACACACACACGGATATTTATA [CACACA_site7099] | 11.4 |
| CAGGCGTGAAATATACGTACACACATTATTTATATT [XGTACX_site5337] | 9.94 |

| Sequence | gcPBM binding intensity (ln) |
| --- | --- |
| TTATTTATCAAAAAATGTACAAAAATATATAAACAA [XGTACX_site940] | 9.6 |
| TTTTTTTTTTGATGTTGTACATATATACTATATAAT [XGTACX_site1332] | 9.65 |
| TAGGGATTATACCACACACACATACACATAAATATA [CACACA_site3178] | 10.3 |
| GCATAAGAAATAAATAGTACACACATAGACACACAC [XGTACX_site3095] | 11.3 |
| AATATAAGGATATATACACACATAAATACATACATA [CACACA_site7859] | 9.99 |
| ATTTTTTTTATTTTTTCAATATATATATATATATAT [CACACA_negctrl_site1444] | 9.74 |
| AAATAATTTACTTAATGTACATATATATATATATAT [XGTACX_site8594] | 9.78 |
| ATACCTATTTGATGAGTGCATTATCCAATATATGTA | 9.59 |
| AAAAAAATAAAGGATATACACACTAATTATATATAT [CACACA_site2812] | 9.81 |
| AAAAAAAAAAAACACACACACAAAATAAACAAACAA [CACACA_site2721] | 10.5 |
| TACAAAAGCTATAACATTCACCACATTATAAAAATA [CACACA_negctrl_site1112] | 9.78 |
| GTCATATATAATTGTTGTACATTTTTATAATTATGT [XGTACX_site8091] | 9.83 |
| GTGTAATTTATTGTGTTGCACTTTTTTTTTTTTTTT [GTGCAC_site9644] | 9.84 |
| CAATATATTTGATTTACACACTTACAATGTATTTAA [CACACA_site5632] | 9.79 |
| TAAGAAATAAATAGTACACACATAGACACACGCACA [CACACA_site6821] | 10.7 |
| ATTCTTTTAAACAGTACACACACACCGATATATATA [CACACA_site8213] | 10.7 |
| ACATATAAATATTGTGTGCACACACATAATATATAT | 11.3 |
| TACATATATATATACACACATACATATATATACGCA [CACACA_site792] | 9.85 |
| TGATAATAAGCATACACACACACACTAGAAAAAAAA [CACACA_site4558] | 11.5 |
| TACACGCATGGACACACACACACACCCATATATATA [CACACA_site4522] | 11 |
| TATTAATTTTTTTTTTTTTTTTTTTTTTTTTTTTTT [CACACA_negctrl_site1329] | 9.26 |
| TATTTTGTCATAGAACGTACTTATAAATATTTTTTT [XGTACX_site8424] | 9.5 |
| ATTAATATATTTACCACACACCCATTTCGATTTTAT [CACACA_site3605] | 10.3 |

| Sequence | gcPBM binding intensity (ln) |
| --- | --- |
| AAGTTTTATATTTATTAAATTTTTTTTTTTCCTTTT [XGTACX_negctrl_site184] | 9.2 |
| ATACATTTTTGTAAAAGTACATATACATGCCCCCTT [XGTACX_site1367] | 9.72 |
| AACGAACACTATTACACACATACATACATATGTATG [CACACA_site1859] | 10.1 |
| AAAACATACATATATACACACATATATATATATATA [CACACA_site1852] | 10.3 |
| ATGATTATACAAAATATACACACGTGGACACAAATA [CACACA_site8304] | 10.3 |
| CACAGATAAATTAACACACACACACCGATATATATA [CACACA_site6049] | 10.5 |
| TACACCCACCAACACACACACACACTAATAAAAAAA [CACACA_site8060] | 11.3 |
| AAAAATTTGGCATACACACACACACCGACACAGACA [CACACA_site4489] | 10.5 |
| TTAAGTCCGTTAACAGTGCATTTTTTCTTTTATGTA [GTGCAC_site9867] | 9.58 |
| AATATAAATAAACACACACACATATATATATATATT [CACACA_site2906] | 11 |
| TAAAAAAAAAAAAAAACACACATATAAATATTTATA [CACACA_site6702] | 9.61 |
| AAAATTGAACCTGACAAGGTATTTTATTATTTATTA [TGCATGCA_negctrl_site181] | 9.44 |
| TACGCGAAATGAATATGTACATATATGAGGGCATAT [XGTACX_site4293] | 9.75 |
| AAAACAAACAGACACACACACATATTTATATTTATA [CACACA_site7681] | 11 |
| TATTTAATGTGATACTTATATTATTTTATGATTAAA [GTGCAC_negctrl_site25] | 9.49 |
| AATGGCAAAATAGGCACACACACATATACAGATATA [CACACA_site4726] | 10.6 |
| CTCCATATTAGACACACACACAAATGAAAAAAATAT [CACACA_site7420] | 10.2 |
| AATATTCGTAATTGATGTACTTGTAATTCATACATT [XGTACX_site8314] | 9.67 |
| AGGGTTACAAGAGGAACACACAAAAAAATAAATAAA [CACACA_site1436] | 10 |
| TTCTATATATAATATTGTACTTAATTATTTTATTTT [XGTACX_site2701] | 9.83 |
